Laboratory results as given in the supplement of paper PMC7830784.

These compounds were tested on Brugia pahangi adult female (assay: IC50 motility inhibition on day 3). Conditions: 3 days.
Experimental: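 Single adult female Brugia pahangi worms in 24-well plates (RPMI-1640, 5% FBS, 37 °C) were treated with 10 µM of each compound from a 2121-drug library (4 replicates; 1% DMSO vehicle and 10 µM auranofin controls). Motility was recorded with WormAssay dark-field imaging, and % inhibition of motility on day 3 is relative to vehicle. IC50 values for selected hits come from a 6-point dilution series (30 to 0.1 µM) fitted in GraphPad Prism.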

Compound	IC50 motility inhibition on day 3 [µM]
CCCCCCCCCCCCCCCC[n+]1ccccc1 [cetylpyridinium chloride]	3.4
C[C@@H]1O[C@@H](O[C@@H]2C=C3CC[C@@H]4[C@H](CC[C@]5(C)[C@@H](c6ccc(=O)oc6)CC[C@]45O)[C@@]3(C)CC2)[C@H](O)[C@H](O)[C@H]1O [proscillaridin]	0.731
CC[C@@H](C(=O)[C@@H](C)[C@@H](O)[C@H](C)[C@@H]1O[C@@H]([C@@H](CC)C(=O)O)CC[C@@H]1C)[C@H]1O[C@]2(C=C[C@@H](O)[C@]3(CC[C@@](C)([C@H]4CC[C@](O)(CC)[C@H](C)O4)O3)O2)[C@H](C)C[C@@H]1C [salinomycin]	0.635
CC(=O)[O][Hg][c]1ccccc1 [phenylmercuric acetate]	0.179
Oc1cccc2cccnc12 [oxyquinoline]	1.5
[O-][n+]1ccccc1[S-].[O-][n+]1ccccc1[S-].[Zn+2] [pyrithione zinc]	0.0963
O=c1[nH]c2ccccc2n1C1CCN(CCCC(c2ccc(F)cc2)c2ccc(F)cc2)CC1 [Pimozide]	2.52
CNC(=O)Oc1ccc2c(c1)[C@]1(C)CCN(C)[C@@H]1N2C [(-)-Physostigmine]	13.6
C[CH2][Hg][S]c1ccccc1C(=O)[O-].[Na+] [thimerosal]	0.406
N[C@@H]1C[C@H]1c1ccccc1.N[C@H]1C[C@@H]1c1ccccc1 [tranylcypromine]	6.15
